For one test, the system named is CAOV3. Nature of the test: Primary qHTS to identify gynecologic anti-cancer compounds using libraries of approved drugs and bioactive compounds (AID 1345084). Further: nearly all actives have a fitted effect of over 55% in size. On activity change, negative = cytotoxicity: on the % scale 0 is the no-effect control and ±100 the full control effect. The settings on record: Gynecologic cancer cell panel viability, ATPlite luminescence, 48 h; series mostly up to 57.5 µM. Put shortly: (§1)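 ATP-based viability (ATPlite), 1,000 cells/well, 16 h pre-incubation, 48 h compound at 37 C, 5% CO2, 15 min RT before read.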

The test system of a further test is Es-2. Described as above. Conditions: Gynecologic cancer cell panel viability, ATPlite luminescence, 48 h; series mostly up to 57.5 µM. Summed up:
as §1
Background: In ATP-based viability assays light output follows the ATP content of the culture.

The subject of the next test is HeLa. The description is as above. The settings on record: Gynecologic cancer cell panel viability, ATPlite luminescence, 48 h; series mostly up to 57.5 µM. Put shortly:
as §1

Another test concerns Hek293T. The description is as above. The settings on record: Gynecologic cancer cell panel viability, ATPlite luminescence, 48 h, control line for the selectivity index; series mostly up to 57.5 µM. Put shortly: as §1
The subject of the next test is JEG-3. The description is as above. The settings on record: Gynecologic cancer cell panel viability, ATPlite luminescence, 48 h; series mostly up to 57.5 µM. Summed up: as §1
The next test relates to OV90. The test is described as above. Conditions: Gynecologic cancer cell panel viability, ATPlite luminescence, 48 h; series mostly up to 57.5 µM. Summed up: as §1
The test system of a further test is SKOV3. The test is described as above. The settings on record: Gynecologic cancer cell panel viability, ATPlite luminescence, 48 h; series mostly up to 57.5 µM. Put shortly:
as §1

In a further test the test system is Tov112D. The test is described as above. Conditions: Gynecologic cancer cell panel viability, ATPlite luminescence, 48 h; series mostly up to 57.5 µM. Summed up:
as §1

The nature of test [1]: Drug repurposing screens with cells derived from glioblastoma tumor samples (AID 1345199). On activity, negative = cell killing: on the % scale 0 is the no-effect control and ±100 the full control effect. On all read-outs here: nearly all actives have a fitted effect of over 40% in size. Conditions: GBM patient neurospheres viability, ATP luminescence, 48 h; for Potency: tumour line A. Put shortly: (§2)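 Primary testing used CD133+ neurospheres from four GBM patients, seven concentrations, 48 h exposure and ATP-based viability; confirmation added three slower-growing patient lines.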

A further test concerns astro. The test is described as above. The settings on record: viability, ATP luminescence, 48 h; series mostly up to 45.9 µM. Put shortly:
as §2

The next test relates to CASKI. Nature of the test: Primary qHTS to identify gynecologic anti-cancer compounds using libraries of approved drugs and bioactive compounds (AID 1345084). Further: nearly all actives have a fitted effect of over 55% in size. On activity change, negative = cytotoxicity: on the % scale 0 is the no-effect control and ±100 the full control effect. The settings on record: Gynecologic cancer cell panel viability, ATPlite luminescence, 48 h; series mostly up to 57.5 µM. Summed up:
as §1
For orientation: Quantitative high-throughput screening tests each substance at several concentrations.

The subject of another test is PA-1. The description is as above. Conditions: Gynecologic cancer cell panel viability, ATPlite luminescence, 48 h; series mostly up to 57.5 µM. Summed up:
as §1

The test system of the next test is Tov-21-G. Described as above. Conditions: Gynecologic cancer cell panel viability, ATPlite luminescence, 48 h; series mostly up to 57.5 µM. Put shortly: as §1
Test [2] in a line: qHTS assay to identify inhibitors of the type 1 interferon - major histocompatibility complex class I in skeletal muscle: Counter screen cell viability and HiBit confirmation (AID 1347412). Further: nearly all actives have a fitted effect of over 60% in size. The settings on record: iHSKM muscle cells + IFN-b, HiBiT or CellTiter-Glo, 24 h; HiBiT. Put shortly: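 After 24 h with human IFN-beta (4 ng/ml) and compound titrations (top 46 uM final, 1:3, 12 points), HLA-B HiBit myoblasts were lysed for either Nano-Glo HiBiT luminescence or CellTiter Glo viability on paired plates.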

The mark [3] stands for this setting: at 45.9 µM (top of the series), tumour line B.
Where [4] appears, read: at 46.1 µM (top of the series), tumour line C.

Records with an inconclusive call do not appear. Values without a mark were called inactive. Activity calls are given as the source filed them. The call rests on the fitted dose curve; in most records, active means well fitted curve in the direction sought with a large enough effect; inconclusive means small, poorly fitted or top-dose-only effect, or another doubt; inactive means no such curve, though single readings can be large; an effect the other way counts as inactive or inconclusive.
Potency means the concentration at half of the fitted maximal effect.

`C#C[C@]1(O)CC[C@H]2[C@@H]3CCC4=C/C(=N/O)CC[C@@H]4[C@H]3CC[C@@]21CC`: the Potency entry in the test with CAOV3, in the test with Es-2, with Hek293T, in the test on JEG-3, with OV90 and with SKOV3 was “inactive” throughout. In addition, the Potency result in the test on Tov112D was “inactive”. The Potency is 14.1 µM (active) with HeLa, 12.6 µM (active) in test [1] and 20 µM (active) in the test on astro. Also, the activity, negative = cell killing was -7.76% in [1] (setting [3]) and -27.9% in [1] (setting [4]).

Turning to `COC1CC(=O)C23C(=O)NC(CC(C)C)C2C(C)C(C)=CC3/C=C(\C)CCC1O` (stereo unspecified), the Potency entry with CAOV3, with CASKI, in the test on Es-2, in the test on HeLa, in the test on JEG-3 and with OV90 was “inactive” throughout. Further, the Potency entry with PA-1, in the test with SKOV3, in the test on Tov-21-G and in the test with Tov112D was “inactive” throughout.

Consider `OC[C@H]1O[C@@H](n2cnc3c(NCc4ccc(O)cc4)ncnc32)[C@H](O)[C@@H]1O`, for which the Potency entry in the test with CAOV3, in the test on Es-2, in the test with Hek293T, in the test on OV90, in the test with PA-1 and with SKOV3 was “inactive” each time.

In the case of `Clc1ccc2c(c1)C1=NCCN1c1c(-c3noc(C4CC4)n3)ncn1-2`, the Potency entry in the test with CASKI, with Es-2, in the test with Hek293T, in the test with JEG-3, in the test on OV90 and in the test with PA-1 was “inactive” each time. Further, the Potency result in the test on SKOV3, in the test with Tov-21-G and in the test on Tov112D was “inactive” throughout. For the same compound, the Potency in the test on HeLa is 3.16 µM (active).

In the case of `Nc1ccn([C@@H]2C(F)=C(CO)[C@@H](O)[C@H]2O)c(=O)n1`, the Potency result with CAOV3, with CASKI, in the test with HeLa, with JEG-3 and in the test with OV90 was “inactive” throughout. Further, in the test with PA-1, the Potency was 2.24 µM (active).

As for `C=C1CC[C@H]2[C@@](C)(CCC(O)[C@@]2(C)CO)[C@@H]1C/C=C(/C(=O)O)C(O)CO` (stereo partly specified), the Potency entry with CAOV3, in the test on Es-2, with HeLa, in the test on Hek293T, in the test with JEG-3 and with OV90 was “inactive” in each case. In addition, the Potency entry in the test on PA-1, in the test with SKOV3, in the test on Tov-21-G and in the test on Tov112D was “inactive” each time.

`O=C1NC(=Nc2ccccc2F)S/C1=C\c1ccc(C(=O)O)cc1`: the Potency result in the test with CAOV3, with Es-2, in the test with HeLa, with Hek293T, in the test on JEG-3 and in the test on OV90 was “inactive” throughout. Moreover, the Potency result in the test with PA-1, with Tov-21-G and with Tov112D was “inactive” each time.

Consider `O=C(O)c1cnn(-c2nc3cc(OC(F)(F)F)c(Cl)cc3[nH]2)c1`, for which the Potency result in the test with CAOV3, in the test on Es-2, with HeLa, in the test on Hek293T, with JEG-3 and in the test with OV90 was “inactive” throughout. The Potency result in the test on PA-1, with Tov-21-G and in the test with Tov112D was “inactive” in each case.

As to `Nc1c(Br)cc(Br)cc1CNC1CCC(O)CC1` (stereo unspecified), the Potency result in the test with CAOV3, with Es-2, in the test with HeLa, with Hek293T, with JEG-3 and in the test with OV90 was “inactive” throughout. Further, the Potency entry in the test with PA-1, in the test with SKOV3, with Tov-21-G, with Tov112D and in the test with astro was “inactive” in each case. In addition, the activity, negative = cell killing in [1] (setting [3]) was -15.5%; in [1] (at 45.9 µM (top of the series), tumour line D), -18.1%; in [1] (setting [4]), -10.6%. The Potency in [1] is 14.1 µM (active).

For the compound `Cc1c(N2C(=O)c3ccc(C(=O)O)cc3C2=O)c(=O)n(-c2ccccc2)n1C`, the Potency result in the test on CASKI, with Es-2, with HeLa, in the test with Hek293T, in the test on JEG-3 and in the test with OV90 was “inactive” throughout. The Potency result in the test on PA-1, in the test with SKOV3, in the test with Tov-21-G and in the test on Tov112D was “inactive” in each case.

As for `COc1ccc(/C=C/C(=O)O[C@@H]2[C@@H](O)[C@H](C)O[C@@H](OC3C4C=COC(O[C@@H]5O[C@H](CO)[C@@H](O)[C@H](O)[C@H]5O)C4C4(CO)OC34)[C@@H]2O)cc1OC` (stereo partly specified), the Potency result in the test with CASKI, with Es-2, in the test with HeLa, in the test with Hek293T, in the test on JEG-3 and in the test with OV90 was “inactive” throughout. Further, the Potency entry in the test with PA-1, in the test on SKOV3, in the test with Tov-21-G and with Tov112D was “inactive” each time.

In the case of `CCCCNC(=O)[C@@H]1Cc2ccccc2N1C(=O)[C@@H](N)CC`, the Potency result with CAOV3, with CASKI, with Es-2, in the test on HeLa, in the test on JEG-3 and in the test on OV90 was “inactive” throughout. Further, the Potency entry in the test on PA-1, in the test on SKOV3, in the test with Tov-21-G and with Tov112D was “inactive” throughout.

As to `O=C(O)C[C@@H](NC(=O)c1cc(-c2ccc(-c3ccncc3)cc2)cs1)c1ccccc1`, the Potency result in the test with CAOV3, in the test with CASKI, in the test with HeLa, in the test with Hek293T, in the test on JEG-3 and in the test with OV90 was “inactive” each time. Further, the Potency result in the test with PA-1, in the test on SKOV3 and with Tov112D was “inactive” each time.

With `CC(=O)N1c2ccccc2C2(O)CC3C(=O)NC(CC(C)C)C(=O)N3C12` (stereo unspecified), the Potency result in the test with CAOV3, with CASKI, in the test on Es-2, in the test on HeLa, in the test with JEG-3 and in the test on OV90 was “inactive” each time. In addition, the Potency result in the test with PA-1, in the test on SKOV3, in the test on Tov-21-G and in the test with Tov112D was “inactive” in each case.

`C=C[C@@]1(C)CC(=O)C2[C@](C)(O1)[C@@H](OC(C)=O)[C@@H](O)[C@H]1C(C)(C)CCC[C@]21C` (stereo partly specified): the activity change, negative = cytotoxicity in the test on CAOV3 was 10.9% [at 11.6 µM]; in the test with CASKI it was -3.47% [at 11.6 µM]; in the test with Es-2, 1.29% [at 11.6 µM]; in the test on HeLa it was 4.53% [at 11.6 µM]; in the test on Hek293T, -0.239% [at 11.6 µM]; in the test on JEG-3, 7.71% [at 11.6 µM]. In addition, the activity change, negative = cytotoxicity in the test on PA-1 was 5.09% [at 11.6 µM]; in the test on Tov-21-G, 0.473% [at 11.6 µM]; in the test on Tov112D, 4.2% [at 11.6 µM].

Regarding `CCOc1cc2ncc(C#N)c(Nc3ccc(OCc4ccccn4)c(Cl)c3)c2cc1NC(=O)/C=C/CN(C)C`, the Potency entry in the test with CAOV3, with Es-2, in the test on Hek293T, in the test on JEG-3, in the test on OV90 and in the test on Tov112D was “inactive” each time. In test [2], the Potency is 1.57 µM (active).

On to `Cc1cc(N2CCCCC2)nc2ccccc12`, for which the Potency entry in the test on CAOV3, with CASKI, in the test with Es-2, in the test with HeLa, in the test with Hek293T and in the test with OV90 was “inactive” throughout. The Potency entry in the test with PA-1, in the test with Tov-21-G and with Tov112D was “inactive” throughout.

On to `COC(=O)C1=C[C@@H](O)[C@@H](O)[C@H](O[C@@H]2O[C@H](COC(=O)/C=C/c3ccccc3)[C@@H](O)[C@H](O)[C@H]2O)C1`, for which the Potency entry with CASKI, in the test with Es-2, in the test with HeLa, with Hek293T, in the test with JEG-3 and with OV90 was “inactive” in each case. The Potency result with PA-1, with SKOV3, in the test with Tov-21-G and in the test with Tov112D was “inactive” each time.

The record behind these values is PubChem BioAssay (NCATS).
